# Legend:
# Test in all cases: protein-binding microarray (PBM); PBM: ~300 nM protein, 6 mM HEPES pH 7.8, 80 mM KCl, 0.5 mM EDTA, 0.5 mM EGTA, 6% glycerol, 35 ng/ul poly-dIdC, 1% milk, 1 h, room temperature; Ap Aiptasia and Nv Nematostella (sea anemones) / Co Capsaspora / Aq Amphimedon (sponge) / Dm Drosophila / Hu human; RHD is the Rel homology domain; high values mean tight binding
# Details in all cases: dsDNA, one strand shown
# [1] = target: T1, GST-Ap-NF-kB RHD (Exaiptasia pallida (Aiptasia), UniProt A0A913YAJ5 2-422)
# T1 sequence: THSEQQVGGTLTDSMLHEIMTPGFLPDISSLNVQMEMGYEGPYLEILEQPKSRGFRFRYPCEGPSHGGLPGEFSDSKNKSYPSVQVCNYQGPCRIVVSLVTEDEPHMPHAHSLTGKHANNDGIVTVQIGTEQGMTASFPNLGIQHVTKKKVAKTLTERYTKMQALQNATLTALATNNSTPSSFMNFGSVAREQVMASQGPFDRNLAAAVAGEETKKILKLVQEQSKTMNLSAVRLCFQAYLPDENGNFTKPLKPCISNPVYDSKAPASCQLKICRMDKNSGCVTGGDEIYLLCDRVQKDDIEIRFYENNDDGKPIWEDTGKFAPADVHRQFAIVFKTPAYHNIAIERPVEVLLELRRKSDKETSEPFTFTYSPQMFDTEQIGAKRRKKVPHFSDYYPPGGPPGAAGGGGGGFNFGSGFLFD
# [2] = target: T2, GST-Nv-NF-kB (Cys allele) (Nematostella vectensis, UniProt E5G601 2-411)
# T2 sequence: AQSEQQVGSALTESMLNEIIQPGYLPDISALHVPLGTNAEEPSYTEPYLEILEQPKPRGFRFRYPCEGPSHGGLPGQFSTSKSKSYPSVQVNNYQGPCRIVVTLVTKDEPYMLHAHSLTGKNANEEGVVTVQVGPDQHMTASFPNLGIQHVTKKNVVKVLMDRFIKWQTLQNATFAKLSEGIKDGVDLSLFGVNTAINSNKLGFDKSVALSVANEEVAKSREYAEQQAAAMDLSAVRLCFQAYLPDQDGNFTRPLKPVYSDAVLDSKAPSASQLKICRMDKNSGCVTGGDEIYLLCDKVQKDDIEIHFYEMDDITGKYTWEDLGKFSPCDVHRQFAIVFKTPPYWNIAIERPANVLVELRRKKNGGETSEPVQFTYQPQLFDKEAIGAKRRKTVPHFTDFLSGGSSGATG
# [3] = target: T3, GST-Co-NF-kB (Capsaspora owczarzaki, UniProt F1ARL5 200-546)
# T3 sequence: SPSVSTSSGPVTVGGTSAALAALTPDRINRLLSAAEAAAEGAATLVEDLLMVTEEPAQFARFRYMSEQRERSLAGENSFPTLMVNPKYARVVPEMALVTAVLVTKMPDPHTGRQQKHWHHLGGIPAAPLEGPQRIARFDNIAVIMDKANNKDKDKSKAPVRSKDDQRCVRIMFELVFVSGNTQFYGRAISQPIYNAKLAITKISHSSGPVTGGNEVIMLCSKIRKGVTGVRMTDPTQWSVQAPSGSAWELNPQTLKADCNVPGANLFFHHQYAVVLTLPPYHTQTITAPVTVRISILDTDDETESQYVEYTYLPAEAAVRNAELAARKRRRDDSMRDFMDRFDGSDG
# [4] = target: T4, GST-Dm-Relish (Drosophila melanogaster, UniProt Q94527 99-473)
# T4 sequence: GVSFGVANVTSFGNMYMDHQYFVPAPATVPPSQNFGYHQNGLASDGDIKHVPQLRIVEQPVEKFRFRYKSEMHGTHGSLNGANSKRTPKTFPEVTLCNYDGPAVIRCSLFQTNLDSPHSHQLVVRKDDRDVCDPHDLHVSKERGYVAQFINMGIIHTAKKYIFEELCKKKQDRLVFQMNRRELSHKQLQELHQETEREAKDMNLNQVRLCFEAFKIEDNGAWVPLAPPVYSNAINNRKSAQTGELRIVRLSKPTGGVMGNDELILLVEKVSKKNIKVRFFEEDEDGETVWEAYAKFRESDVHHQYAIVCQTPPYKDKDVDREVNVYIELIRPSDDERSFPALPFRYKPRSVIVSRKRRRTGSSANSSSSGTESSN
# [5] = target: T5, GST-Aq-NF-kB (Amphimedon queenslandica, UniProt A9Y5G7 2-389)
# T5 sequence: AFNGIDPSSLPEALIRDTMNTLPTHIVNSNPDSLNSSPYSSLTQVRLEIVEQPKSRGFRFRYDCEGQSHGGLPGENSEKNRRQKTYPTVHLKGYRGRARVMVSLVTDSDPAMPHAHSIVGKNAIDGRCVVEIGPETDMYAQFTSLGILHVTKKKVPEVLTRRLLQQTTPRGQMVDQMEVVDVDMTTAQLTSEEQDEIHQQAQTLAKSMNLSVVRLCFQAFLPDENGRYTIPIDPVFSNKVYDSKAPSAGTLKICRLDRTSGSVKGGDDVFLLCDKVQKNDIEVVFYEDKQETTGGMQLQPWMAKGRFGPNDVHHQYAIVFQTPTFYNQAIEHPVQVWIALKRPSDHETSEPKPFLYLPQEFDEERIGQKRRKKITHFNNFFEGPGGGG
Sequence,binding signal [1],binding signal [2],binding signal [3],binding signal [4],binding signal [5]
CCGATTAACATCAAAATTCCCAATGATGTTAATCGGGTCTTGATTCGCTTGACGCTGCTG,3.1 z-score,4.95 z-score,4.01 z-score,5.17 z-score,4.03 z-score
CCGATTAACATCACAACACCCCCTGATGTTAATCGGGTCTTGATTCGCTTGACGCTGCTG,5.03 z-score,3.99 z-score,3.14 z-score,4.4 z-score,4.65 z-score
CCGATTAACATCACAGGGAATTCTGATGTTAATCGGGTCTTGATTCGCTTGACGCTGCTG,4.57 z-score,5.56 z-score,3.45 z-score,3.71 z-score,4.62 z-score
CCGATTAACATCATCCCCGTGTCTGATGTTAATCGGGTCTTGATTCGCTTGACGCTGCTG,2.75 z-score,3.34 z-score,4.49 z-score,2.12 z-score,3.87 z-score
CCGATTAACATCAAGGGGTCCCCTGATGTTAATCGGGTCTTGATTCGCTTGACGCTGCTG,5.55 z-score,3.3 z-score,1.66 z-score,6.15 z-score,4.02 z-score
CCGATTAACATCAGGGAATCCTATGATGTTAATCGGGTCTTGATTCGCTTGACGCTGCTG,3.36 z-score,4.16 z-score,2.52 z-score,7.42 z-score,4.15 z-score
CCGATTAACATCAAGCATCCCCCTGATGTTAATCGGGTCTTGATTCGCTTGACGCTGCTG,4.92 z-score,5.03 z-score,4.28 z-score,3.89 z-score,4.87 z-score
CCGATTAACATCAGGCTTCCCCCTGATGTTAATCGGGTCTTGATTCGCTTGACGCTGCTG,5.74 z-score,5.65 z-score,6.8 z-score,6.44 z-score,5.57 z-score
CCGATTAACATCAGGGGGAAGCATGATGTTAATCGGGTCTTGATTCGCTTGACGCTGCTG,4.43 z-score,5.1 z-score,7.73 z-score,3.21 z-score,4.01 z-score
CCGATTAACATCAAATGGGAATTTGATGTTAATCGGGTCTTGATTCGCTTGACGCTGCTG,1.19 z-score,4.5 z-score,1.12 z-score,4.52 z-score,2.35 z-score
CCGATTAACATCACGTGTTTCCCTGATGTTAATCGGGTCTTGATTCGCTTGACGCTGCTG,2.62 z-score,2.76 z-score,3 z-score,3.51 z-score,3.35 z-score
CCGATTAACATCATCAGGGGGGATGATGTTAATCGGGTCTTGATTCGCTTGACGCTGCTG,4.58 z-score,4.51 z-score,6.21 z-score,4.27 z-score,5.18 z-score
CCGATTAACATCAGGGAATTCGATGATGTTAATCGGGTCTTGATTCGCTTGACGCTGCTG,3.01 z-score,3.99 z-score,2.25 z-score,1.66 z-score,3.01 z-score
CCGATTAACATCAGGACTACCCCTGATGTTAATCGGGTCTTGATTCGCTTGACGCTGCTG,3.7 z-score,3.48 z-score,1.83 z-score,2.36 z-score,6.48 z-score
CCGATTAACATCACAAACTTCCCTGATGTTAATCGGGTCTTGATTCGCTTGACGCTGCTG,3.81 z-score,4.26 z-score,2.51 z-score,3.48 z-score,4.68 z-score
CCGATTAACATCAGGCCCCCCCCTGATGTTAATCGGGTCTTGATTCGCTTGACGCTGCTG,5.7 z-score,4.06 z-score,3.96 z-score,6.13 z-score,5.74 z-score
CCGATTAACATCAGGGAATGTACTGATGTTAATCGGGTCTTGATTCGCTTGACGCTGCTG,2.21 z-score,3.28 z-score,2.29 z-score,7.08 z-score,4.86 z-score
CCGATTAACATCAGGGGGGCACCTGATGTTAATCGGGTCTTGATTCGCTTGACGCTGCTG,4.84 z-score,3.13 z-score,3.02 z-score,3.62 z-score,4.5 z-score
CCGATTAACATCAGGGGATGGGATGATGTTAATCGGGTCTTGATTCGCTTGACGCTGCTG,3.51 z-score,3.51 z-score,2.16 z-score,1.4 z-score,2.91 z-score
CCGATTAACATCAATTTTCCCAATGATGTTAATCGGGTCTTGATTCGCTTGACGCTGCTG,1.98 z-score,3.86 z-score,3.99 z-score,1.29 z-score,2.61 z-score
CCGATTAACATCAGGGTTTTTTATGATGTTAATCGGGTCTTGATTCGCTTGACGCTGCTG,4.39 z-score,5.06 z-score,1.36 z-score,5.89 z-score,6.24 z-score
CCGATTAACATCAGGAATACCCATGATGTTAATCGGGTCTTGATTCGCTTGACGCTGCTG,4.37 z-score,4.62 z-score,1.39 z-score,4.16 z-score,4.54 z-score
CCGATTAACATCACTGGGAAAACTGATGTTAATCGGGTCTTGATTCGCTTGACGCTGCTG,1.79 z-score,2.36 z-score,5.25 z-score,1.48 z-score,1.81 z-score
CCGATTAACATCACCGATTTCCCTGATGTTAATCGGGTCTTGATTCGCTTGACGCTGCTG,2.92 z-score,3.79 z-score,3.27 z-score,2 z-score,2.57 z-score
CCGATTAACATCACCTTCCCCCCTGATGTTAATCGGGTCTTGATTCGCTTGACGCTGCTG,4.15 z-score,4.07 z-score,7.1 z-score,3.79 z-score,4.32 z-score
CCGATTAACATCAGATCTTCCCCTGATGTTAATCGGGTCTTGATTCGCTTGACGCTGCTG,4.63 z-score,6.25 z-score,7.3 z-score,4.83 z-score,6.29 z-score
CCGATTAACATCAAGTGTTTCCCTGATGTTAATCGGGTCTTGATTCGCTTGACGCTGCTG,2.2 z-score,3.22 z-score,3.78 z-score,4.7 z-score,3.79 z-score
CCGATTAACATCACTGGGAATTCTGATGTTAATCGGGTCTTGATTCGCTTGACGCTGCTG,3.23 z-score,3.49 z-score,3.79 z-score,3.32 z-score,2.67 z-score
